# Reference: PubChem BioAssay (Tox21)
# Inconclusive results are not listed. Activity calls are given as the source filed them. Calls follow the shape of the dose curve; as a rule, active = well fitted inhibition curve with a large enough effect in the repeat runs; inconclusive = weak or mixed curves, or effect the other way; inactive = no such curve, though single readings can be large or run the other way.
# Biological target: Nuclear receptor ROR-gamma (Homo sapiens) (UniProt P51449)
# Test: qHTS assay to identify small molecule antagonists of the retinoid-related orphan receptor gamma (ROR-gamma) signaling pathway (AID 1159521; also: top concentration of the series differs between compounds; nearly all actives have a fitted effect of over 50% in size)
# Details: Tet-on RORgamma CHO cells, RORE-luciferase, 16 h; series mostly up to 92.4 µM
# Source text: U.S. Tox21 Program National Center for Advancing Translational Sciences [NCATS] NIH Chemical Genomics Center [NCGC] U.S. Environmental Protection Agency [EPA] National Institutes of Environmental Health Sciences [NIEHS] National Toxicology Program [NTP] U.S. Food and Drug Administration [FDA] Tox21 Assay Overview: Nuclear steroid hormone receptors are involved in many biological processes including inflammatory responses, cell proliferation, and apoptosis. Environmental factors or compounds disrupting these nuclear receptor pathways and gene expression may promote susceptibility to immunotoxicants and autoimmune diseases. One important group of these expression factors are the retinoid-related orphan receptors. To assess compounds that may interfere with the retinoid-related orphan receptor gamma (ROR-gamma) transcription factor, a cell-based luciferase assay was used. The CHO cell-based assay utilizes a TET-inducible ROR expression factor and ROR response element-LUC reporter gene. Reporter gene activity was induced using Doxycycline Hyclate and measured after 16 hr incubation. Tet-on ROR gamma CHO cells were used to screen against the Tox21 10K compound library for ROR gamma antagonists by quantification of decreased reporter gene activity in terms of decreased luminescence.
# Tox21 Assay Protocol Summary: Tet-on ROR gamma CHO cells were dispensed at 1,000 cells in 4 uL of culture medium per well into white wall/solid bottom 1536-well plates using a Multidrop Combi (Thermo Scientific, Waltham, MA) dispenser. Following incubation at 37 C and 5% CO2 for 4 hr, 23 nL of compounds dissolved in DMSO, positive controls or DMSO only were transferred by a Pintool station (Kalypsys, San Diego, CA) and after 2 hr incubation at 37 C, one ul of 1 uM (final concentration) of Doxycycline Hyclate was added to all the wells by using a Flying Reagent Dispenser (FRD) (Aurora Discovery, San Diego, CA). After 16 hr incubation at 37 C and 5% CO2, 5 uL of ONE-Glo reagent (Promega Corporation, Madison, WI) was added to each assay plate using FRD. After 30 min incubation at room temperature, luminescence was quantified on a ViewLux plate reader (Perkin Elmer, Waltham, MA).
# % is scaled to controls: 0 for no effect and ±100 for the full control effect.
SMILES,outcome,"activity change, negative = inhibition"
CCCCSCCCC,inactive,–
Cc1ccc(C(C)NC(=O)[C@@H](NC(=O)OC(C)C)C(C)C)cc1 (stereo not given in full),inactive,–
Cc1c(Cl)cccc1Cl,inactive,–
N[C@@H](CSCCCO)C(=O)O,–,25% [at 19 µM] (inactive)
CC(=O)O[C@H]1C[C@@H]2CC[C@@]1(C)C2(C)C,inactive,–
CCCCCC/C=C/C(=O)OC,inactive,–
Cc1ccccc1C(N)=O,inactive,–
CCc1occc(=O)c1O,inactive,–
CCC/C=C(\C=O)CC,inactive,–
O=S(=O)(O)c1ccc2c(N=Nc3ccc(S(=O)(=O)O)c4ccccc34)c(O)c(S(=O)(=O)O)cc2c1,–,0.236% [at 8.39 µM] (inactive)
O=C(Cn1ccnc1[N+](=O)[O-])NCc1ccccc1,inactive,–
CN(C)CCCO[C@@H]1[C@H]2OC(C)(C)O[C@H]2O[C@@H]1C(O)CO (stereo not given in full),inactive,–
O=C(O)CONC(=O)c1ccccc1,inactive,–
CC(=O)C1C(=O)C=C(C)OC1=O (stereo not given),inactive,–
C[C@]12CCC(=O)C=C1CC[C@H]1[C@@H]3CC[C@](O)(C(=O)CO)[C@@]3(C)C[C@H](O)[C@@]12F,inactive,–
O=C(O)CNC(=O)CNC(=O)CNC(=O)CSC(=O)c1ccccc1,inactive,–
CC1=C(C(=O)O)N2C(=O)[C@@H](NC(=O)[C@H](N)c3ccccc3)[C@H]2SC1,inactive,–
Nc1nc(-c2ccccc2)c(Br)c(=O)[nH]1,inactive,–
O=C(CN1CCNCC1)NC1CCCCC1,inactive,–
CC(C)Nc1ccccc1,inactive,–

SMILES,outcome,"activity change, negative = inhibition"
CC(=O)Nc1ccc(OC(=O)c2ccccc2OC(C)=O)cc1,inactive,–
CC(=O)c1cc(C)oc1C,inactive,–
OC[C@@H](O)C(O)[C@@H](O)CO (stereo not given in full),inactive,–
C=CCCCC,inactive,–
NCc1ccc(S(N)(=O)=O)cc1,inactive,–
CSc1cnccn1,inactive,–
CN(C)CC/C=C1/c2ccccc2COc2ccc(CC(=O)O)cc21,inactive,–
O=C(O)[C@H](O)c1ccccc1,inactive,–
CCCCCC(C)O (stereo not given),inactive,–
O=C(O)c1cc2ccccc2nc1C(=O)O,inactive,–
CCCCCCCCCCCCCBr,inactive,–
CC(C)COC(=O)c1ccccc1,inactive,–
C=CC(=O)CCCCC,inactive,–
Nc1nnnn1-c1ccccc1,inactive,–
O=NN(CCCl)C(=O)NC1CCCCC1,inactive,–
N#Cc1ccccc1O,inactive,–
Cc1ccc(C)c([N+](=O)[O-])c1,inactive,–
CC(C)[C@H]1CC[C@H](C)C[C@@H]1O,inactive,–
CCC[C@@H]1C[C@@H](C(=O)N[C@@H]([C@H]2O[C@H](SC)[C@H](O)[C@@H](O)[C@H]2O)[C@@H](C)O)N(C)C1,inactive,–
CCCC(CC)c1ccccc1 (stereo not given),inactive,–
